PubChem BioAssay (NCI)
Compounds without any hit were thinned out: in the full panel of roughly 83,000, 20% have a hit.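 The test compound was applied at a single concentration to cells in 96-well plates for 48 hours, and percent growth was recorded.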 A number with no mark means an inactive call. The source made the active and inactive calls. The calls were made as follows: active = growth percent below 10; inactive = the rest.

Legend:
Assay in all cases: NCI-60 one-dose screen, 48 h (100 = growth as untreated, 0 = no growth, -100 = all killed)
Settings in all cases: 10 µM
NCI-H23 lung = test system: NCI-H23 lung
NCI-H226 lung = test system: NCI-H226 lung
NCI-H322M lung = test system: NCI-H322M lung
HOP-62 NSCLC = test system: HOP-62 NSCLC
NCI-H460 lung = test system: NCI-H460 lung
HOP-92 NSCLC = test system: HOP-92 NSCLC
NCI-H522 lung = test system: NCI-H522 lung
786-0 renal = test system: 786-0 renal
COLO 205 colon = test system: COLO 205 colon
A549/ATCC NSCLC = test system: A549/ATCC NSCLC

SMILES | growth (NCI-H23 lung) | growth (NCI-H226 lung) | growth (NCI-H322M lung) | growth (HOP-62 NSCLC) | growth (NCI-H460 lung) | growth (HOP-92 NSCLC) | growth (NCI-H522 lung) | growth (786-0 renal) | growth (COLO 205 colon) | growth (A549/ATCC NSCLC)
CN1C(=O)CN2CCc3ccccc3C2c2cc(Cl)ccc21 (configuration not stated) | 87.1% | 60.8% | 93.4% | 79.8% | 97.5% | 77.2% | 75.7% | 97.4% | 110% | 
O=C(c1ccccc1)C1CCC1 | 102% | 102% | 101% | 94.5% | 107% | 86.6% | 85.9% | 107% | 112% | 71.6%
c1cc[n+](C2c3ccccc3C([n+]3ccccc3)c3ccccc32)cc1 (configuration not stated) | 65.2% | 49.6% | 84.8% | 37.8% | 98.8% | 20.6% |  | 50% | 30.8% | 78.5%
COc1cc2c(cc1O)CC[C@@H]1C2CC[C@@]2(C)C1CC[C@@H]2O (some centres not stated) | 406% | 57.7% | 53.5% | 33.3% | 8.58% (active) | 79.8% | 1.84% (active) | 36% | 82.5% | 13.9%
CCN(CC)C(=O)/C=C(/C)c1ccccc1 | 96.5% | 97.2% | 106% | 109% | 104% | 80.2% | 107% | 101% | 106% | 113%
CCCC(=O)Nc1ccc2c(c1)CN1C(=O)c3ccccc3C1=N2 | 106% | 100% | 99.1% | 104% | 103% | 95.3% | 106% | 99.2% | 109% | 90%
CCOC(=O)c1[nH]c(C)c(C(C)=O)c1C | 94.2% | 103% | 101% | 89.7% | 103% | 51% | 83.8% | 83.5% | 115% | 105%
CC(C(=O)O)(C1CCCCC1)C1(O)CCCCC1 (configuration not stated) | 103% | 102% | 101% | 96.4% | 105% | 104% |  | 98.9% | 104% | 106%
CCN(CC)c1ccc2nc3ccc(=[N+](CC)CC)cc-3oc2c1 | -46.2% (active) | -46.9% (active) | 10.7% | 1.25% (active) | 6.72% (active) | 15.7% | -29.6% (active) | 34.9% | -69.9% (active) | 18.5%
N#CC(=Nc1cccc(F)c1)C1=C(O)c2ccccc2C1=O | 94.8% | 79.6% | 96.3% | 88.4% | 102% | 63.8% |  | 97.5% | 96% | 95.6%
O=C(Nc1ccccc1)OCCc1ccccc1 | 108% | 103% | 116% | 103% | 103% | 82.5% |  | 97.2% | 119% | 102%
S=C(Nc1ccccc1)N1CCCCC1 | 99.9% | 89.6% | 99% | 90.9% | 110% | 93.3% |  | 102% |  | 99.2%
c1csc(-c2cc(-c3cc(-c4cccs4)[nH]n3)n[nH]2)c1 | 91% | 79.1% | 94.4% | 88.3% | 107% | 93.6% | 88.9% | 98.9% | 114% | 107%
COc1ccc(C2OC(N)=C(O)C2=O)cc1OC (configuration not stated) | 102% | 97.5% | 102% | 105% | 110% | 98% | 93.6% | 101% | 125% | 118%
Nc1ccc(N)c([N+](=O)[O-])c1 | 103% | 94.1% | 101% | 111% | 96% | 109% | 86.4% | 118% | 112% | 
